Test results published in PubChem BioAssay (NCI).
This is part of a sample that, as a whole, favours compounds with a hit. Of some 83,000 tested, about 20% had one in any assay.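 96-well plates, one dose, 48 hours. Percent growth reported; active if below 10.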 A number with no mark means an inactive call. Activity calls are given as the source filed them.

Key:
Experiment in all cases: NCI-60 one-dose screen, 48 h (100 = growth as untreated, 0 = no growth, -100 = all killed)
Conditions in all cases: 10 µM unless noted
[1] = tested on: NCI-H23 lung
[2] = tested on: NCI-H226 lung
[3] = tested on: NCI-H322M lung
[4] = tested on: HOP-62 NSCLC
[5] = tested on: NCI-H460 lung
[6] = tested on: HOP-92 NSCLC
[7] = tested on: A549/ATCC NSCLC
[8] = tested on: 786-0 renal
[9] = tested on: COLO 205 colon
[10] = tested on: NCI-H522 lung

COc1ccc(Oc2ccc(C3CC(c4cc(OC)c(OC)c(OC)c4)=NN3C(C)=O)cc2)cc1 (stereo not given)
growth [1]: 24.1%
growth [2]: 17.1%
growth [3]: 46.9%
growth [4]: 48.1%
growth [5]: 23.8%
growth [6]: 12.2%
growth [7]: 24.8%
growth [8]: 29.2%
growth [9]: 11.1%

O=C1c2c(c3c4ccc(Br)cc4oc3c3[nH]c4ccccc4c23)C(=O)N1CCO
growth [1]: 46.3%
growth [2]: 33.3%
growth [3]: 68.1%
growth [4]: 12.2%
growth [5]: 3.9% (active)
growth [6]: 62.3%
growth [7]: 48.7%
growth [8]: 30.9%
growth [9]: 52.4%

COc1ccc2c(c1)oc1c3[nH]c4ccccc4c3c3c(c21)C(=O)N(O)C3=O
growth [1]: 31.6%
growth [2]: 79.9%
growth [3]: 65.5%
growth [4]: 13.2%
growth [5]: 5.34% (active)
growth [6]: 98.7%
growth [7]: 74.3%
growth [8]: 31.1%
growth [9]: 69.5%

COc1cc2c3c(n(CCCN4CCC[C@H]4C(N)=O)c(=O)c2cc1OC)-c1cc2c(cc1C3=O)OCO2
growth [1]: -3.5% (active)
growth [2]: -15% (active)
growth [3]: 26.1%
growth [4]: -0.224% (active)
growth [5]: 0.252% (active)
growth [6]: 23.9%
growth [7]: 30.7%
growth [8]: -10.3% (active)
growth [9]: 16.4%

Cc1ccc(NC(=O)N[C@@H](Cc2cc(F)cc(F)c2)C(=O)NC2C(=O)N3CCC[C@H]3C(=O)N3CCCC[C@H]3C(=O)N[C@@H](C)C(=O)N3C[C@H](C)C[C@H]3C(=O)O[C@H]2C)c(F)c1 (stereo not given in full)
growth [1]: 35.2%
growth [2]: 1.32% (active)
growth [3]: 52.7%
growth [4]: 33.8%
growth [5]: 15.3%
growth [6]: 4.3% (active)
growth [7]: 26.1%
growth [8]: 40.7%
growth [9]: -33.3% (active)

O=C(NCCCCCCNC(=O)c1c2c(nc3ccccc13)-c1cccnc1SC2)c1c2c(nc3ccccc13)-c1cccnc1SC2
growth [1]: 63.1%
growth [2]: 82.6%
growth [3]: 71.9%
growth [4]: 43.9%
growth [5]: 75%
growth [6]: 50.8%
growth [7]: 70.6%
growth [8]: 76.5%
growth [9]: 28.8%

C=C1C(=O)O[C@@H]2C[C@@H](C)[C@H](OC)CC(=O)[C@](C)(OC(C)=O)C[C@H](OC(=O)/C(C)=C\C)[C@@H]12
growth [1]: 70%
growth [2]: 96.4%
growth [3]: 95.1%
growth [4]: 89.5%
growth [5]: 101%
growth [6]: 85.1%
growth [7]: 100%
growth [8]: 93%
growth [9]: -7.69% (active)

O=c1[nH]c(CCl)nc2c1cnn2-c1ccccc1
growth [1]: 101%
growth [2]: 110%
growth [3]: 101%
growth [4]: 125%
growth [5]: 101%
growth [6]: 101%
growth [7]: 98.6%
growth [8]: 77.9%
growth [9]: 114%

O=C1c2c(c3c4cccnc4[nH]c3c3ccc4ccccc4c23)C(=O)N1CCN1CCOCC1
growth [1]: 45.3%
growth [2]: 71.5%
growth [3]: 84.5%
growth [4]: 47.6%
growth [5]: 10.6%
growth [6]: 80.7%
growth [7]: 55.4%
growth [8]: 77.9%
growth [9]: 66.8%

CC(C)(C)OC(=O)N1CCN(S(=O)(=O)/N=C2\NC(=O)NC2=C(Cl)Cl)CC1
growth [1]: 91.8%
growth [2]: 105%
growth [3]: 98.9%
growth [4]: 105%
growth [5]: 101%
growth [6]: 108%
growth [7]: 103%
growth [8]: 101%
growth [9]: 86.3%

CCC(=O)Nc1cc(Nc2cc(NC3CC3)n3ncc(C#N)c3n2)ccc1C
growth [1]: 15.3%
growth [2]: 26.4%
growth [3]: 19.4%
growth [4]: 24.8%
growth [5]: 16.1%
growth [6]: 6.91% (active)
growth [10]: 27%
growth [7]: 26.9%
growth [8]: 42%
growth [9]: 30.4%

O=C(NCCNc1cc(-c2cn(-c3ccccc3)nc2-c2cccc(O)c2)ccn1)Nc1ccc(Cl)c(C(F)(F)F)c1
growth [1]: 41.3%
growth [2]: 81.5%
growth [3]: 68.4%
growth [4]: 85.3%
growth [5]: 58.5%
growth [6]: 44%
growth [7]: 61.8%
growth [8]: 64.6%
growth [9]: 92.9%

O=C1c2cc(Br)ccc2-n2c1nc1cc(Br)ccc1c2=O
growth [1]: 58.6%
growth [2]: 78.3%
growth [3]: 88.7%
growth [4]: 82.3%
growth [5]: 85.4%
growth [6]: 134%
growth [10]: 68.9%
growth [7]: 67.1%
growth [8]: 88.5%
growth [9]: 85.7%

O=C(CCCCCCN1CC(=O)N2[C@@H](c3cccc(Br)c3)c3[nH]c4ccccc4c3C[C@H]2C1=O)NO
growth [1]: 43.1%
growth [2]: 91.7%
growth [3]: 42.2%
growth [4]: 30.2%
growth [5]: 26.4%
growth [6]: 2% (active)
growth [7]: 59.4%
growth [8]: 46.6%
growth [9]: 7.27% (active)

COc1ccc2c(C3=C(c4c[nH]c5ccccc45)C(=O)N(O)C3=O)coc2c1
growth [1]: 93%
growth [2]: 74.9%
growth [3]: 96.8%
growth [4]: 84.7%
growth [5]: 90.3%
growth [6]: 96%
growth [7]: 96.6%
growth [8]: 93.8%
growth [9]: 99.2%

O=C1c2c(O)cc(O)cc2O[C@@H](c2ccc(O)cc2)[C@@H]1c1c(O)cc(O)c2c(=O)cc(-c3ccc(O)c(O)c3)oc12
growth [1]: 92%
growth [2]: 76.6%
growth [3]: 97%
growth [4]: 96.3%
growth [5]: 112%
growth [6]: 104%
growth [7]: 106%
growth [8]: 100%
growth [9]: 114%

COc1ccc(-c2no[n+]([O-])c2Nc2ccccc2Br)cc1
growth [1]: 91.8%
growth [2]: -13% (active)
growth [3]: 96.8%
growth [4]: 84.5%
growth [5]: 101%
growth [6]: 73%
growth [7]: 102%
growth [8]: 106%
growth [9]: 107%

Cc1ccc(-c2csc(N/N=C/c3nc4ccccc4n3C3CC3)n2)cc1
growth [1]: 82.9%
growth [2]: 64.2%
growth [3]: 91.5%
growth [4]: 74.9%
growth [5]: 84.4%
growth [6]: 92.8%
growth [7]: 41.1%
growth [8]: 108%
growth [9]: 8.64% (active)

C=C1C(=O)O[C@@H]2C[C@@H](C)/C=C\C(=O)[C@](C)(OC(C)=O)C[C@H](OC(=O)/C(C)=C\C)[C@@H]12
growth [1]: -13.9% (active)
growth [2]: -43.4% (active)
growth [3]: 88%
growth [4]: 74.6%
growth [5]: 20%
growth [6]: -35.6% (active)
growth [7]: 72.9%
growth [8]: -62.8% (active)
growth [9]: -78.3% (active)

Cc1ccc(-n2cc(/C=C/C(=O)c3ccc(S(C)(=O)=O)cc3)c(-c3ccc(S(C)(=O)=O)cc3)n2)cc1
growth [1]: 87.4%
growth [2]: 100%
growth [3]: 94.6%
growth [4]: 89.2%
growth [5]: 100%
growth [6]: 115%
growth [7]: 103%
growth [8]: 103%
growth [9]: 114%

Cc1ccc(NC(=O)c2cc(/C=C/C(=O)NO)cc(C(F)(F)F)c2)cc1Nc1nccc(-c2cccnc2)n1
growth [1]: 2.29% (active)
growth [2]: 17.5%
growth [3]: 12.8%
growth [4]: -19.1% (active)
growth [5]: 2.09% (active)
growth [6]: -30.6% (active)
growth [7]: 61.2%
growth [8]: -22% (active)
growth [9]: -65.2% (active)

C=CCn1c(SCC(=O)Nc2cccc(C(=O)/C=C/c3ccccc3Cl)c2)nc2ccccc2c1=O
growth [1]: 94.7%
growth [2]: 91.8%
growth [3]: 92%
growth [4]: 108%
growth [5]: 93%
growth [6]: 70.7%
growth [7]: 86.2%
growth [8]: 88%
growth [9]: 113%

Oc1ccc(CSc2nnc(-c3cnccn3)n2-c2ccccc2)c2cccnc12
growth [1]: 26.9%
growth [2]: 30%
growth [3]: 31.2%
growth [4]: 22.1%
growth [5]: 10.4%
growth [6]: -3.39% (active)
growth [7]: 29.5%
growth [8]: 35.1%
growth [9]: 103%

O=c1c2ccccc2nc(COc2ccccc2)n1/N=C/C=C/c1ccccc1
growth [1]: 95.9%
growth [2]: 98.1%
growth [3]: 93%
growth [4]: 98.6%
growth [5]: 99.1%
growth [6]: 102%
growth [7]: 100%
growth [8]: 100%
growth [9]: 113%

CCCCCCNC(=O)Oc1ccc(/C(=C(/C)c2ccc(Cl)cc2)c2ccc(OCCN3CCCC3)cc2)cc1
growth [1]: 48.3%
growth [2]: 83.1%
growth [3]: 69.2%
growth [4]: 65%
growth [5]: -57% (active)
growth [6]: 26%
growth [7]: 53.4%
growth [8]: -28.8% (active)
growth [9]: -36.4% (active)

C/C(=C(/C)C1CC1CCN(C(=O)c1ccc([N+](=O)[O-])cc1)S(=O)(=O)c1ccc(C)cc1)C1CCCCC1 (stereo not given)
growth [1]: 87.2%
growth [2]: 90.8%
growth [3]: 100%
growth [4]: 109%
growth [5]: 98.6%
growth [6]: -49% (active)
growth [7]: 97.8%
growth [8]: 96.2%
growth [9]: 112%

COc1cc(CNC(=O)/C=C/c2ccccc2)ccc1OCC(=O)NO
growth [1]: 103%
growth [2]: 97.4%
growth [3]: 103%
growth [4]: 102%
growth [5]: 109%
growth [6]: 98.4%
growth [7]: 101%
growth [8]: 103%
growth [9]: 102%
